In PubChem BioAssay (EPA / NIEHS):
Values joined by “and” are separate entries in the source; they are usually repeats but may differ in a detail not shown here. Equal values may be shown once. A structure can be active in one record and inactive in another. Active and inactive are the calls of the source. The calls were made as follows: active = hit-call score of the fitted dose curve at least 0.9, where 1 is the maximum; inactive = score below 0.9.

Key:
[1] = ATG_GLI_CIS: Attagene CIS-FACTORIAL HepG2 Assay for human Zinc Finger Protein GLI1 (AID 2282945); details: HepG2, Attagene cis-factorial reporter mRNA, GLI element; actives raise or lower the signal
Summary of the method: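 HepG2 cells transiently transfected with cis-promoter multiplexed reporter units report endogenous transcription factor activity. After 24 h chemical exposure, reporter mRNA was quantified by RT-PCR, 6-FAM labelling, HpaI digestion and capillary electrophoresis, with bidirectional fitting against DMSO.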

[2] = molecular target: Bile acid receptor (Homo sapiens) (UniProt Q96RI1); assay: ATG_IR1_CIS: Attagene CIS-FACTORIAL HepG2 Assay for human Nuclear Receptor Subfamily 1 Group H Member 4 (NR1H4), IR1 submotif (AID 2282946); details: IR1 reporter transcription, actives raise or lower the signal
Sequence of Bile acid receptor (Homo sapiens) (Q96RI1 whole entry, looked up): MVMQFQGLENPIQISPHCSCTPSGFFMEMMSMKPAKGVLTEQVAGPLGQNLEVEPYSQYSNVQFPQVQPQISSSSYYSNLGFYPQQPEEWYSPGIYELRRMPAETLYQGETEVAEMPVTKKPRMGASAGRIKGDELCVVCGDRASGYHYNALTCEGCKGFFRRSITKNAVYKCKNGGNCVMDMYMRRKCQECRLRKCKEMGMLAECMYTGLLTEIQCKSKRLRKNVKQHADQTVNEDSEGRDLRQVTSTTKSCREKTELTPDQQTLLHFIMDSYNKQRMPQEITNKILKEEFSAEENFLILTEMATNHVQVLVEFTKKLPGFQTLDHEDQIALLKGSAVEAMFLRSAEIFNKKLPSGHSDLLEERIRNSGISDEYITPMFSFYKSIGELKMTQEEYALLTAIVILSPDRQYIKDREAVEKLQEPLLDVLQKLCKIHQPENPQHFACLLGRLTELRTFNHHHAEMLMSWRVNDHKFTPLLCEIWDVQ
Summary of the method: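 Transient MRTU transfection, HepG2; 24 h dosing; RNA → RT-PCR → 6-FAM primer extension → HpaI digest → capillary electrophoresis fluorescence. Gain/loss of signal fitted relative to DMSO.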

[3] = ATG_GRE_CIS: Attagene CIS-FACTORIAL HepG2 Assay for human Glucocorticoid Response Elements (GRE) (AID 2282947); details: HepG2 GRE cis-reporter, Attagene multiplex mRNA; actives raise or lower the signal
Summary of the method: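 HepG2 cells transiently transfected with multiple cis-promoter reporter units measure endogenous TF activity; 24 h compound exposure. Reporter mRNA quantified by RT-PCR, FAM labelling, HpaI digestion and capillary electrophoresis; bidirectional fit vs DMSO baseline.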

[4] = ATG_ISRE_CIS: Attagene CIS-FACTORIAL HepG2 Assay for human Interferon Regulatory Factor 1 (IRF1) binding to an Interferon-Stimulated Response Element (ISRE) (AID 2282948); details: HepG2 ISRE cis-reporter (Attagene), mRNA transcription readout; actives raise or lower the signal
Summary of the method: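 HepG2 cells transiently transfected with multiplexed cis-promoter reporter units; after 24 h compound exposure, reporter mRNA quantified by RT-PCR, FAM labelling, HpaI digestion and capillary electrophoresis. Bidirectional fit versus DMSO baseline.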

[5] = ATG_M_32_CIS: Attagene CIS-FACTORIAL HepG2 Assay for M32 Transcription Factor (Internal Marker) (AID 2282949); details: HepG2 Attagene cis-factorial M32 reporter, mRNA; actives raise or lower the signal;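 also: background control marker of the multiplexed CIS panel rather than a real target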
Summary of the method: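 Internal background marker read-out: RT-PCR/capillary electrophoresis fluorescence of reporter transcripts from transiently transfected HepG2 cells after 24 h chemical exposure. Activity fitted bidirectionally relative to DMSO negative control.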

[6] = ATG_M_06_CIS: Attagene CIS-FACTORIAL HepG2 Assay for M06 Transcription Factor (Internal Marker) (AID 2282950); details: HepG2 Attagene CIS-FACTORIAL M06 internal marker reporter; actives raise or lower the signal
Summary of the method: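 One of many multiplexed endpoints: HepG2 reporter mRNA after 24 h dosing, detected by RT-PCR and capillary electrophoresis fluorescence; gain or loss of signal analysed against DMSO.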

[7] = molecular target: Hypoxia-inducible factor 1-alpha (Homo sapiens) (UniProt Q16665); assay: ATG_HIF1a_CIS: Attagene CIS-FACTORIAL HepG2 Assay for human Hypoxia Inducible Factor 1 (HIF1A) (AID 2282951); details: HepG2 Attagene cis-factorial HIF1a reporter transcription; actives raise or lower the signal
Sequence of Hypoxia-inducible factor 1-alpha (Homo sapiens) (Q16665 whole entry, looked up): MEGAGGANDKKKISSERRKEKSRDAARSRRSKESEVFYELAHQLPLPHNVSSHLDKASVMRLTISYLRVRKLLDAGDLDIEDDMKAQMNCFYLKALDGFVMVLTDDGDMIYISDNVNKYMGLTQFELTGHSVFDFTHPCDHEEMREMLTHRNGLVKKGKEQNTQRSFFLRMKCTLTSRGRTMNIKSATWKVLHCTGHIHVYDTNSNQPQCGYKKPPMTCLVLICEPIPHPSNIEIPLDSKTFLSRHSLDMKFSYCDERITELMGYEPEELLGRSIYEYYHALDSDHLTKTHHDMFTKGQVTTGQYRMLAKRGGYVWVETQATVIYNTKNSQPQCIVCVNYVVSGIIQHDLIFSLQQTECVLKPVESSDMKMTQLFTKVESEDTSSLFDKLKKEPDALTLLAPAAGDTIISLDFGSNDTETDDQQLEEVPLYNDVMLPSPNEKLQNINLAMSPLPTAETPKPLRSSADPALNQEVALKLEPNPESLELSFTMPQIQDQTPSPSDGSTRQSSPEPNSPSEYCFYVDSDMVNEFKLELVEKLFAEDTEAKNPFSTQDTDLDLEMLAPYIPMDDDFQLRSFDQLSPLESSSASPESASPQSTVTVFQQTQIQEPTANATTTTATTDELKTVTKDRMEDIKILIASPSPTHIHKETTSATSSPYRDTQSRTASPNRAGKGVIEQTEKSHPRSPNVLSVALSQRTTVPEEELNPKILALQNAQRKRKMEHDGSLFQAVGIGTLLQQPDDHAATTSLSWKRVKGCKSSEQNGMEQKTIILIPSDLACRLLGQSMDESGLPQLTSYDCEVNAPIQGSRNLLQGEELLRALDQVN
Summary of the method: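 Activity is fitted in both directions relative to DMSO. Reporter transcripts are read by RT-PCR, fluorescent primer extension and capillary electrophoresis after 24 h chemical treatment. The cells are HepG2 carrying transiently transfected cis-element-driven reporter units responding to endogenous factors.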

[8] = molecular target: Hepatocyte nuclear factor 6 (Homo sapiens) (UniProt Q9UBC0); assay: ATG_HNF6_CIS: Attagene CIS-FACTORIAL HepG2 Assay for human Hepatocyte Nuclear Factor 6 (HNF6) (AID 2282952); details: HepG2 Attagene cis-factorial HNF6 reporter transcription; actives raise or lower the signal
Sequence of Hepatocyte nuclear factor 6 (Homo sapiens) (Q9UBC0 whole entry, looked up): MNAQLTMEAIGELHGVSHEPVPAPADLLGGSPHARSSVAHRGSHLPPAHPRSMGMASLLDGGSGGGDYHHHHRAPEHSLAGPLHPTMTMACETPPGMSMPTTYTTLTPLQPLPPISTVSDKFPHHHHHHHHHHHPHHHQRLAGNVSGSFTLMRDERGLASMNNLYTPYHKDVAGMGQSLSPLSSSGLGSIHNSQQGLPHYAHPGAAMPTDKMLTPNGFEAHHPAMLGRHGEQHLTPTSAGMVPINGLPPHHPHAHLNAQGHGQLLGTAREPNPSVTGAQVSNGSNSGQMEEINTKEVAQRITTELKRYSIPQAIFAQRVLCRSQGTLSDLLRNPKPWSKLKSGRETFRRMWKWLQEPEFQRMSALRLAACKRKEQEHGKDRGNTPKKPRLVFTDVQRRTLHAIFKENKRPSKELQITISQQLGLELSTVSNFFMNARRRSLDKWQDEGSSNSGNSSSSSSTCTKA
Summary of the method: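 HepG2 cells transiently transfected with cis-element-driven multiple reporter transcription units, dosed 24 h; reporter mRNA quantified by RT-PCR, FAM primer extension, HpaI digestion and capillary electrophoresis; bidirectional fit versus DMSO baseline.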

[9] = molecular target: Heat shock factor protein 1 (Homo sapiens) (UniProt Q00613); assay: ATG_HSE_CIS: Attagene CIS-FACTORIAL HepG2 Assay for human Heat Shock Transcription Factor 1 (HSE) (AID 2282953); details: HepG2 HSE cis-reporter, Attagene RNA transcription; actives raise or lower the signal
Sequence of Heat shock factor protein 1 (Homo sapiens) (Q00613 whole entry, looked up): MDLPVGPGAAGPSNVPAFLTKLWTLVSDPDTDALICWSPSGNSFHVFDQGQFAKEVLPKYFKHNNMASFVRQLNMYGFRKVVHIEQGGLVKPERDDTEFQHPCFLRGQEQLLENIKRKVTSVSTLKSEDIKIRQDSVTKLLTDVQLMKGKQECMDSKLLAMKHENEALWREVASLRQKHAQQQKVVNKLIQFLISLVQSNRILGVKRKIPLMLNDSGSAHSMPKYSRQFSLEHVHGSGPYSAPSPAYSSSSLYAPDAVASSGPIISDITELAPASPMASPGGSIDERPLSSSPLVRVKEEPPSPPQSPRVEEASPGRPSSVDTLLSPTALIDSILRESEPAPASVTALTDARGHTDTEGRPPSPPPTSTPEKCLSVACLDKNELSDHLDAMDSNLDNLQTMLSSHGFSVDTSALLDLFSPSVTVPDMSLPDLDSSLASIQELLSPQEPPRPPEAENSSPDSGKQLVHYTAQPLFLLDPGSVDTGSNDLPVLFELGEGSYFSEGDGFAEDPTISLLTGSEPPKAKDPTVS
Summary of the method: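 Using HepG2 with transfected cis-driven reporter constructs, compound effects on endogenous factor activity are scored as reporter mRNA change at 24 h. Detection: RT-PCR, HpaI digestion, capillary electrophoresis; bidirectional fitting to DMSO.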

[10] = ATG_MRE_CIS: Attagene CIS-FACTORIAL HepG2 Assay for human Metal Responsive Element (MRE) (AID 2282954); details: HepG2 MRE cis-reporter transcription, Attagene multiplex; actives raise or lower the signal
Summary of the method: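 HepG2 cells transiently transfected with multiple cis-element reporter units measure endogenous MTF1-driven transcription. After 24 h compound exposure, reporter mRNA is quantified by RT-PCR with 6-FAM labelling, HpaI digestion and capillary electrophoresis; bidirectional fits versus DMSO.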

[11] = ATG_PBREM_CIS: Attagene CIS-FACTORIAL HepG2 Assay for human Phenobarbital-responsive Enhancer Module (PBREM) (AID 2282955); details: HepG2 PBREM cis-reporter, Attagene multiplexed transcription; actives raise or lower the signal
Summary of the method: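 Endogenous transcription factor activity was read from reporter transcripts in transiently transfected human HepG2 liver cells after 24 h dosing. RT-PCR products were fluorescently labelled, HpaI-cut and sized by capillary electrophoresis; activity fitted bidirectionally against DMSO baseline.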

[12] = molecular target: Paired box protein Pax-6 (Homo sapiens) (UniProt P26367); assay: ATG_Pax6_CIS: Attagene CIS-FACTORIAL HepG2 Assay for human Paired Box 6 (PAX6) (AID 2282956); details: HepG2 CIS-FACTORIAL PAX6 reporter transcription, RNA readout; actives raise or lower the signal
Sequence of Paired box protein Pax-6 (Homo sapiens) (P26367 whole entry, looked up): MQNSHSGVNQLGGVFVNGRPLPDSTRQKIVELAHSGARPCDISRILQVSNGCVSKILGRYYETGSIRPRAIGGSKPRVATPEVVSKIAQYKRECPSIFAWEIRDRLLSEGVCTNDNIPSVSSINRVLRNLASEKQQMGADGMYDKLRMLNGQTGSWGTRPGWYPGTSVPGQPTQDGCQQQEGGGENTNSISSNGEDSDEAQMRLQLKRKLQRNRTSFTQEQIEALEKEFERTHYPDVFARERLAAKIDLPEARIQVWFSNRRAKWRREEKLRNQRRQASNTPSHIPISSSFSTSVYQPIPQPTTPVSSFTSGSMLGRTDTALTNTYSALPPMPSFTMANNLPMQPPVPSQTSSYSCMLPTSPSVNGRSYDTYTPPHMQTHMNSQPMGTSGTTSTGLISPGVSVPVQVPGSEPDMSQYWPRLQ
Summary of the method: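 HepG2 cells transiently transfected with multiplexed cis-promoter reporter units (endogenous TF activity) were dosed for 24 h. Reporter mRNA was quantified by RT-PCR, 6-FAM labeling, HpaI digestion and capillary electrophoresis; bidirectional fitting versus DMSO baseline.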

[13] = ATG_PXRE_CIS: Attagene CIS-FACTORIAL HepG2 Assay for human Pregnane X Receptor Element (PXRE) (AID 2282957); details: HepG2 Attagene CIS-FACTORIAL PXRE reporter, mRNA; actives raise or lower the signal
Summary of the method: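 HepG2 cells transiently transfected with cis-regulated multiple reporter transcription units; endogenous factor activity measured as reporter mRNA 24 h after dosing. RT-PCR, fluorescent primer extension, HpaI digestion, capillary electrophoresis; bidirectional fit versus DMSO baseline.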

[14] = ATG_PPRE_CIS: Attagene CIS-FACTORIAL HepG2 Assay for human Peroxisome Proliferator-activated Response Element (PPRE) (AID 2282958); details: HepG2 PPRE cis-element reporter, Attagene transcription factor profiling; actives raise or lower the signal
Summary of the method: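 Endogenous PPRE-driven transcription is measured in HepG2 cells carrying transfected multi-reporter constructs. Reporter transcripts are quantified by RT-PCR, HpaI digestion and capillary electrophoresis 24 h after dosing. DMSO baseline, bidirectional fit.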

[15] = ATG_Sox_CIS: Attagene CIS-FACTORIAL HepG2 Assay for human SRY-box transcription factor (SOX) (AID 2282960); details: HepG2 Attagene cis-factorial SOX reporter, mRNA; actives raise or lower the signal
Summary of the method: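 Reporter transcripts, measured by RT-PCR and capillary electrophoresis of labelled fragments, report endogenous SOX transcription factor activity. Transiently transfected human HepG2 cells receive chemical for 24 h; changes in either direction are fitted relative to DMSO.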

[16] = molecular target: Transcription factor Sp1 (Homo sapiens) (UniProt P08047); assay: ATG_Sp1_CIS: Attagene CIS-FACTORIAL HepG2 Assay for human Specificity Protein 1 (Sp1) (AID 2282961); details: HepG2 Sp1 cis-reporter transcription, actives raise or lower the signal
Sequence of Transcription factor Sp1 (Homo sapiens) (P08047 whole entry, looked up): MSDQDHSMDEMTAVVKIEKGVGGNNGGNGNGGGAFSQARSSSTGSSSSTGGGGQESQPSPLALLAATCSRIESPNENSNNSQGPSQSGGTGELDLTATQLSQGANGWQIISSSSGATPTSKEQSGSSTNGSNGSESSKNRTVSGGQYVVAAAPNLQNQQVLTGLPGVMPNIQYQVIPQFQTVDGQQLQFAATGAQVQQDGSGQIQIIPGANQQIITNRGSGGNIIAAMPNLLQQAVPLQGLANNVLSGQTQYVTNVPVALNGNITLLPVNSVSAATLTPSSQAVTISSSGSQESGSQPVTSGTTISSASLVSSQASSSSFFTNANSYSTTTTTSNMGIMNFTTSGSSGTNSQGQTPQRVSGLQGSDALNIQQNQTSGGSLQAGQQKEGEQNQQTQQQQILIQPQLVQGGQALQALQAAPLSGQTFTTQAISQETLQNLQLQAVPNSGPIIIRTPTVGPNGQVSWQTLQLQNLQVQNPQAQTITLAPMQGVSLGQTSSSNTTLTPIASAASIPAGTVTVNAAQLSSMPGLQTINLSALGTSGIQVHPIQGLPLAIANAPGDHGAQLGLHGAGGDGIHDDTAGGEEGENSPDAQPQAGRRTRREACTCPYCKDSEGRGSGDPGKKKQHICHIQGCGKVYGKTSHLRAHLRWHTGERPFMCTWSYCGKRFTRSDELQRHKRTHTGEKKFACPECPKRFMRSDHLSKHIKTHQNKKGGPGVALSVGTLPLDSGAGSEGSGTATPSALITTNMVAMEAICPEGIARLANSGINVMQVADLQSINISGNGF
Summary of the method: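 Read-out is reporter transcript level, measured by RT-PCR and fluorescent capillary electrophoresis after 24 h chemical treatment. System: transiently transfected HepG2 cells reporting endogenous transcription factor activity; gain or loss fitted against DMSO baseline.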

[17] = ATG_SREBP_CIS: Attagene CIS-FACTORIAL HepG2 Assay for human Sterol Regulatory Element Binding (SREBP) (AID 2282962); details: HepG2 Attagene cis-factorial SREBP reporter, mRNA; actives raise or lower the signal
Summary of the method: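 HepG2 cells transiently transfected with multiplexed cis-element reporter units report endogenous transcription factor activity. After 24 h of chemical exposure, reporter mRNA was quantified by RT-PCR, 6-FAM labelling, HpaI digestion and capillary electrophoresis; bidirectional fits used DMSO as baseline.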

[18] = molecular target: Signal transducer and activator of transcription 3 (Homo sapiens) (UniProt P40763); assay: ATG_STAT3_CIS: Attagene CIS-FACTORIAL HepG2 Assay for human Signal Transducer and Activator of Transcription 3 (STAT3) (AID 2282963); details: HepG2, Attagene cis-factorial STAT3 reporter transcription; actives raise or lower the signal
Sequence of Signal transducer and activator of transcription 3 (Homo sapiens) (P40763 whole entry, looked up): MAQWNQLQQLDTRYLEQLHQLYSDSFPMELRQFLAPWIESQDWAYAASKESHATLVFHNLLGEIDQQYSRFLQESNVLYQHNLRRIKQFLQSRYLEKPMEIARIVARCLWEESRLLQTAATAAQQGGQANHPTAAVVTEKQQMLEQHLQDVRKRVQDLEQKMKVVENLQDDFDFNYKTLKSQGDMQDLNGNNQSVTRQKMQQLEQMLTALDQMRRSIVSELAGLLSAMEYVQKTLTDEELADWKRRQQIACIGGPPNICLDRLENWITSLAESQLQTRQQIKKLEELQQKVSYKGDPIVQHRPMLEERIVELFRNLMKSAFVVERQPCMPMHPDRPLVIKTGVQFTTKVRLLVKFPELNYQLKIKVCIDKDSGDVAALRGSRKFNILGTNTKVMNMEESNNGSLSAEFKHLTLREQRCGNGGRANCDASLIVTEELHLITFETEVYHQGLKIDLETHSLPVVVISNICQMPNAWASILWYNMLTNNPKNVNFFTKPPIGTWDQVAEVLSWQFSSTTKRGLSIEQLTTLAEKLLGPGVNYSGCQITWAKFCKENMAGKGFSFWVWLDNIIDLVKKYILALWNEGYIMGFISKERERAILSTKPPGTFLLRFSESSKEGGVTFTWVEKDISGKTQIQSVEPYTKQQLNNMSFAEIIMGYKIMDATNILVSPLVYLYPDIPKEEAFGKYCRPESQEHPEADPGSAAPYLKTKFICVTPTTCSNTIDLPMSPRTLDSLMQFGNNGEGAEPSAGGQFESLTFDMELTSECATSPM
Summary of the method: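 HepG2 cells transiently transfected with cis-element-driven multiple reporter transcription units; after 24 h chemical exposure, reporter mRNA measured by RT-PCR, 6-FAM primer-extension labelling, HpaI digestion and capillary electrophoresis. Bidirectional fitting versus DMSO baseline.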

[19] = ATG_TA_CIS: Attagene CIS-FACTORIAL HepG2 Assay for human TA Basal Promoter (AID 2282964); details: HepG2 Attagene CIS-factorial TA basal promoter reporter; actives raise or lower the signal
Summary of the method: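 Transient MRTU transfection of HepG2 preceded 24 h compound exposure. Reporter mRNA levels were then read by RT-PCR with capillary electrophoresis, and this background-control endpoint was fitted bidirectionally to DMSO.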

[20] = ATG_RORE_CIS: Attagene CIS-FACTORIAL HepG2 Assay for human RAR-related Orphan Receptor Element (RORE) (AID 2282959); details: HepG2 Attagene cis-factorial RORE reporter, mRNA; actives raise or lower the signal
Summary of the method: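 RORE reporter transcripts reflecting endogenous factor activity were read after 24 h compound exposure of transfected HepG2 cells, using reverse transcription, PCR, fluorescent labelling and capillary electrophoresis sizing. Gain or loss fitted against DMSO.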

Measured: AC50

O=C(CC(=O)C(F)(F)C(F)(F)F)C(F)(F)F
active: [2] 106 µM | [13] 76.4 µM | [14] 51.2 µM and 64 µM
inactive: [1] | [2] | [3] | [4] | [5] | [6] | [7] | [8] | [9] | [10] | [11] | [12] | [13] | [15] | [16] | [17] | [18] | [19]

COC(=O)CCC(F)(F)C(F)(F)C(F)(F)C(F)(F)F
inactive: [1] | [2] | [3] | [4] | [5] | [6] | [7] | [8] | [10] | [11] | [12] | [13] | [14] | [15] | [16] | [17] | [18] | [19]

O=C(OCCOCCOCCOC(=O)c1ccccc1)c1ccccc1
inactive: [1] | [2] | [3] | [4] | [5] | [6] | [7] | [8] | [10] | [11] | [12] | [13] | [14] | [20] | [15] | [16] | [17] | [18] | [19]

CCN(Cc1cccc(S(=O)(=O)O)c1)c1ccc(C(=C2C=CC(=[N+](CC)Cc3cccc(S(=O)(=O)O)c3)C=C2)c2ccc(O)cc2S(=O)(=O)[O-])cc1
active: [14] 17.8 µM
inactive: [1] | [2] | [3] | [4] | [5] | [6] | [7] | [8] | [11] | [12] | [13] | [20] | [15] | [16] | [17] | [18] | [19]

C=CC(=O)OCC(F)(F)C(F)(F)C(F)(F)C(F)(F)COC(=O)C=C
inactive: [2] | [3] | [5] | [6] | [11] | [13] | [14] | [18] | [19]
active: [4] 61.4 µM | [7] 33.8 µM | [8] 60.3 µM | [9] 79 µM | [10] 56.7 µM | [12] 62.1 µM | [20] 40.3 µM | [15] 56.2 µM | [16] 44.7 µM | [17] 72.4 µM

FC(F)(F)C(F)(F)C(F)(F)C(F)(F)C(F)(F)C(F)(F)C(F)(F)C(F)(F)CCS
inactive: [1] | [2] | [3] | [4] | [5] | [6] | [7] | [8] | [10] | [11] | [12] | [13] | [14] | [20] | [15] | [16] | [17] | [18] | [19]

Cc1cc(C)cc(O)c1
active: [13] 64.5 µM
inactive: [1] | [3] | [4] | [5] | [6] | [7] | [8] | [9] | [10] | [11] | [12] | [13] | [14] | [15] | [16] | [17] | [18] | [19]
